Composite z-score, composite Z-score and z-score data for six compounds are collected here from PubChem BioAssay.

Each structure is given as a SMILES string. The source made the active and inactive calls.

One assay concerns the target Albumin (Bos taurus) (UniProt P02769). The experiment in a line: bovine serum albumin binders on microarray, profiling panel, artefact control for SMM control protein annotation, biochemical, small-molecule microarray, Alexa647 label, 635/667 nm fluorescence (AID 1118).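 Also: score merges 667 nm emission intensity and signal-to-noise per printed compound spot.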 Particulars: BSA-A647 binding, fluorescence 635 nm, higher = more signal.
The nature of assay [1]: small-molecule microarray binders of probe aXIP, primary screen, biochemical, NeuroSMM set, 635/667 nm fluorescence (AID 1119).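 Also: probe is the protein aXip251-270 applied at 1 µg/mL to compound-printed slides; binding of probe to printed compounds measured as 667 nm fluorescence plus signal to noise.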 Particulars: higher = more signal, called active from +8 up or from −8 down.
Assay [2] can be described thus: small-molecule binders of probe aNOTCH3, primary screen, biochemical, small-molecule microarray, 635/667 nm fluorescence (AID 1120).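 Also: probe is a biotin-tagged antibody raised against NOTCH3 rather than NOTCH3 protein; score merges spot fluorescence near 667 nm with spot signal to noise.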 Particulars: higher = more signal.
A short description of assay [3]: small-molecule binders of probe aNOTCH2, primary screen, biochemical, small-molecule microarray, 635/667 nm fluorescence (AID 1121).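 Also: score merges feature fluorescence read at 667 nm with its signal to noise.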 Particulars: higher = more signal.
Assay [4] concerns the target Carbonic anhydrase 2 (Homo sapiens) (UniProt P00918). The experiment in a line: CAII small-molecule binders, profiling panel, biochemical, small-molecule microarray, Alexa647-labelled CAII (AID 1122). To be noted: CAII-A647 binding fluorescence, higher = more signal.
The nature of assay [5]: COS7 lysate on small-molecule microarray, probe aHis, 635 nm (AID 1123).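 Also: z-score combines 667nm fluorescence intensity with signal-to-noise per printed compound spot.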 To be noted: COS7 cell lysate, fluorescence, higher = more signal.
Assay [6] is described as follows: compound binding in COS7 lysate, probe aLAP1, primary screen, cell lysate, small-molecule microarray (AID 1124).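 Also: lysate comes from COS7 cells expressing LAP1 and is applied at 0.3 µg/mL; score merges spot fluorescence near 667 nm with signal-to-noise over triplicate slides.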 To be noted: probe aLAP1, fluorescence, higher = more signal.
The test system of the next assay is Sam68 (KHDRBS1). Nature of the assay: Sam68 small-molecule binders, primary screen, biochemical, small-molecule microarray, 635 nm fluorescence (AID 1125).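 Also: score merges 667 nm channel intensity with signal to noise over triplicate slides.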 To be noted: small-molecule microarray binding, higher = more signal.
The subject of assay [7] is Chordin-like protein 2 (CHRDL2). Nature of the assay: CHRDL2 small-molecule binders, primary screen, biochemical, small-molecule microarray, 635 nm fluorescence (AID 1126).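 Also: printed compound slides probed with Chrdl2 protein at 4 µg/mL for 1 h at 4 C; score merges 667 nm emission intensity with signal to noise over three replicate slides.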 To be noted: small-molecule microarray binding, fluorescence 635 nm; higher = more signal.
Assay [8] deals with Concanavalin-A (Canavalia ensiformis) (UniProt P02866). The experiment in a line: ConA small-molecule binders, primary screen, artefact control for SMM control protein annotation, biochemical, small-molecule microarray, Alexa647 label, 635 nm (AID 1127).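 Also: z combines 667 nm emission intensity with signal-to-noise across three replicate slides.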 To be noted: ConA-A647 binding fluorescence, higher = more signal.
Assay [9] is described as follows: anti-His antibody binders, primary screen, artefact control for SMM control protein annotation, biochemical, small-molecule microarray, 635 nm fluorescence (AID 1128).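 Also: score merges feature fluorescence with signal-to-noise for each printed compound spot.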 To be noted: anti-His Alexa647 antibody binding, higher = more signal.
Assay [10] deals with Human papillomavirus type 1a E7 protein (residues 1-88). The experiment in a line: HPV1a E7 small-molecule binders, primary screen, biochemical, small-molecule microarray, residues 1-88, 635 nm (AID 1129). To be noted: small-molecule microarray binding, fluorescence 635 nm; higher = more signal.
The target in assay [11] is Focal adhesion kinase 1 (Homo sapiens) (UniProt Q05397). Nature of the assay: small-molecule microarray binders of FAK, primary screen, biochemical, 635/667 nm fluorescence, BSA, DTT (AID 1130).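 Also: composite of spot emission at 667 nm and signal to noise over triplicate slides.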 Particulars: PTK2 binding, 635 nm fluorescence, higher = more signal.
Assay [12] has as its system Fibrinogen (Alexa647-labelled). Nature of the assay: fibrinogen binders on compound microarrays, profiling panel, artefact control for SMM control-protein annotation, biochemical, small-molecule microarray, 635/667 nm fluorescence (AID 1131).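 Also: z-score merges 667 nm fluorescence with per-spot signal-to-noise over triplicate slides.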 To be noted: fibrinogen-A647 binding fluorescence, higher = more signal.
For assay [13], the target named is Follistatin (Homo sapiens) (UniProt P19883). The experiment in a line: follistatin binders on small-molecule microarrays, primary screen, biochemical, small-molecule microarray, 635/667 nm fluorescence (AID 1132). Particulars: FST binding, 635 nm fluorescence, higher = more signal.
Assay [14] deals with Fibroblast growth factor 2 (Homo sapiens) (UniProt P09038). The experiment in a line: FGF2 binders on small-molecule microarrays, primary screen, biochemical, small-molecule microarray, 635/667 nm fluorescence (AID 1133). To be noted: small-molecule microarray binding, FGF2, fluorescence 635/667; higher = more signal.
A short description of assay [15]: mitochondrial membrane potential change in A549 cells, profiling panel, cell-based, JC-1 fluorescence, basal, 24 h, 100 nL (AID 1138).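 Also: A549 lung adenocarcinoma cells under basal conditions with no added stimulus; test concentration not given here.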 Particulars: higher = more signal.
Another assay relates to Lefty1. The experiment in a line: Lefty1 binders on small-molecule microarrays, primary screen, biochemical, small-molecule microarray, 635/667 nm fluorescence (AID 1139). To be noted: small-molecule microarray binding, fluorescence 635/667; higher = more signal.
For assay [16], the system named is wheat germ agglutinin (Triticum aestivum), Alexa647-labelled. Nature of the assay: wheat germ agglutinin binders on compound microarrays, profiling panel, artefact control for SMM control-protein annotation, biochemical, small-molecule microarray, 635/667 nm fluorescence (AID 1140).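 Also: score merges 667 nm feature emission with signal to noise over triplicate slides.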 To be noted: WGA-A647 binding, 635 nm fluorescence, higher = more signal.
The target of assay [17] is Luciferin 4-monooxygenase (Photinus pyralis) (UniProt P08659). The experiment in a line: firefly luciferase enzyme inhibitors, primary screen, biochemical, luminescence, purified enzyme, 2006 set (AID 1141).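 Also: cell-free assay with purified firefly luciferase at 100 ng per well in PBS; test concentration not given here.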 Particulars: SteadyGlo luminescence, 30 min, higher = more signal, called active from +8 up or from −8 down.
Chain of Luciferin 4-monooxygenase (Photinus pyralis) (P08659 whole entry, looked up): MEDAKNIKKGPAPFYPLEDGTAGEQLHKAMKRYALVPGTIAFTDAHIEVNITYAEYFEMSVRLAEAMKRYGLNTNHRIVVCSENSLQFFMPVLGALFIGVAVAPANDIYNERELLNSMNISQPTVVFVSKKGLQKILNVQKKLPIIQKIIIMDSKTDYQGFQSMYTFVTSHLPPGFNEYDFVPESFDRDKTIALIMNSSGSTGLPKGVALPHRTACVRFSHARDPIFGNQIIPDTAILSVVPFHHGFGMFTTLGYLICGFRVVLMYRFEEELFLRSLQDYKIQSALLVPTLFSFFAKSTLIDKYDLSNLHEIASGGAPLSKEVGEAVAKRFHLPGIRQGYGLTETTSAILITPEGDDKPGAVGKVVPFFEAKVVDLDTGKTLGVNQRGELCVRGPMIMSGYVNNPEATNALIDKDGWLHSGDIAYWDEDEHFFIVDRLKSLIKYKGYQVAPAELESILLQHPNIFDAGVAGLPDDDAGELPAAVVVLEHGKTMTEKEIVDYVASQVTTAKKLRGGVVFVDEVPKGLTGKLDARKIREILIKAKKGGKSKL

Chain of Follistatin (Homo sapiens) (P19883 whole entry, looked up): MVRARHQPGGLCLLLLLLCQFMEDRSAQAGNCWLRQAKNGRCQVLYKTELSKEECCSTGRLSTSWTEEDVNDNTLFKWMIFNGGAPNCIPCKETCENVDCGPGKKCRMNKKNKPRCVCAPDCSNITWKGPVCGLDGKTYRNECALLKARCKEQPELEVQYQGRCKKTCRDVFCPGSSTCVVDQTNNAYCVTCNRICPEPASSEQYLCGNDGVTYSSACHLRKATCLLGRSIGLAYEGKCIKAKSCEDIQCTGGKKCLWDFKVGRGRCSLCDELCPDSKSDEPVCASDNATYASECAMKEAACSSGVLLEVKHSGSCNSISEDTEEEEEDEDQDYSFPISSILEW
Chain of Fibroblast growth factor 2 (Homo sapiens) (P09038 whole entry, looked up): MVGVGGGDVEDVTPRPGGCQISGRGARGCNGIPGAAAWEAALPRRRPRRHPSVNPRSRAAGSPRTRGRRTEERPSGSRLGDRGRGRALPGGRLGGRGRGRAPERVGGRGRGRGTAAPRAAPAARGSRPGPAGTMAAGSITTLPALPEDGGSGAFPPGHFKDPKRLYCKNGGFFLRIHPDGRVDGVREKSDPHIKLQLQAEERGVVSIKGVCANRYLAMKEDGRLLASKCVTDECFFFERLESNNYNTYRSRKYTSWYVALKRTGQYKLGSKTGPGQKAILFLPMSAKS
Chain of Albumin (Bos taurus) (P02769 whole entry, looked up): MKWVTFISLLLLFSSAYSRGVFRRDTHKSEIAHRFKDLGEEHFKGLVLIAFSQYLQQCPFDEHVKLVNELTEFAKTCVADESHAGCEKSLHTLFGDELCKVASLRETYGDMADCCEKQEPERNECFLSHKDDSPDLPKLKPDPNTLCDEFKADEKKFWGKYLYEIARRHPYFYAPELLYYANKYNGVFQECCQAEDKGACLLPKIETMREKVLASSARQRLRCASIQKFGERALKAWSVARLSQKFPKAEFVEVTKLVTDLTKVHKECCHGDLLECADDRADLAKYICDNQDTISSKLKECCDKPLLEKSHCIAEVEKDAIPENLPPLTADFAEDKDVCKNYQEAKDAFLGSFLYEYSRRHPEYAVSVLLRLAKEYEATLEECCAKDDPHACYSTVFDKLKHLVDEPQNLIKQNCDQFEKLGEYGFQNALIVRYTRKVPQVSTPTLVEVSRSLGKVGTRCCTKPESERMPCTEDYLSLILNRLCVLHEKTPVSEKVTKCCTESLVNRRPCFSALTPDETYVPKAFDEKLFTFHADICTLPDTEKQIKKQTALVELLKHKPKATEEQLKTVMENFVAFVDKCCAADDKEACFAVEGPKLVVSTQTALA
Chain of Concanavalin-A (Canavalia ensiformis) (P02866 whole entry, looked up): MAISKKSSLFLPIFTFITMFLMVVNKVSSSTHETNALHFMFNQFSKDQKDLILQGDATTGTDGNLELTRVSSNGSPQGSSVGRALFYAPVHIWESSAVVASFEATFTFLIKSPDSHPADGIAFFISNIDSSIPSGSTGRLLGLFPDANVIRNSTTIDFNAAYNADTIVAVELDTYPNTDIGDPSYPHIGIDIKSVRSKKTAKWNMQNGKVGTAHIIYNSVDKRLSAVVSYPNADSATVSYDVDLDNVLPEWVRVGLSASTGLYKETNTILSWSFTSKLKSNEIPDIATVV
Chain of Focal adhesion kinase 1 (Homo sapiens) (Q05397 whole entry, looked up): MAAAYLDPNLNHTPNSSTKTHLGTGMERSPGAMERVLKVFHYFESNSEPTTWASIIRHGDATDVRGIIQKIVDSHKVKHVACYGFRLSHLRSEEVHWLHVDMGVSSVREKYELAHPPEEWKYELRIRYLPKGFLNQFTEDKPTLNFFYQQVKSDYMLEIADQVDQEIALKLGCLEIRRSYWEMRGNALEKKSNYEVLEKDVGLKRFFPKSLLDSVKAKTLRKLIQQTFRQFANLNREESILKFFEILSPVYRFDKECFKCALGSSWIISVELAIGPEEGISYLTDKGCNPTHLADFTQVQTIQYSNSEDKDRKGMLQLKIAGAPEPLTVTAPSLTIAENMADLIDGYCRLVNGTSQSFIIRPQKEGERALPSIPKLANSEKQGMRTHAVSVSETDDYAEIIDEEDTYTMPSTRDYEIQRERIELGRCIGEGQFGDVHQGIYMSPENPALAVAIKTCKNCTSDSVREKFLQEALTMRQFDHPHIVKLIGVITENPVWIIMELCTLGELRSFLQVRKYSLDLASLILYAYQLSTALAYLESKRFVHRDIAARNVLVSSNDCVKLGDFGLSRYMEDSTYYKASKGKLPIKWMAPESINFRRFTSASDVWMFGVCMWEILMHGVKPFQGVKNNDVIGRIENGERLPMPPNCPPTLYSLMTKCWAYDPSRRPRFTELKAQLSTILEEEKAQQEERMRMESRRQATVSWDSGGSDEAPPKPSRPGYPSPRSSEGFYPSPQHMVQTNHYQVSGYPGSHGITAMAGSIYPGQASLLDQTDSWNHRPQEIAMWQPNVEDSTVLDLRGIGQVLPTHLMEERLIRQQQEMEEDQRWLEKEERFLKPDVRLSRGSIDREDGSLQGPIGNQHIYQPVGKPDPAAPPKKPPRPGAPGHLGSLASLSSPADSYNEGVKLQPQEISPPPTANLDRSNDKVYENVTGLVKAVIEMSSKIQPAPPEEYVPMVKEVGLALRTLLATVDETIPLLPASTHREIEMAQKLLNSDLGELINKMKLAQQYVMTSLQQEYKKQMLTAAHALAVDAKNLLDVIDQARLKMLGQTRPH

For the compound `CCOc1ccc(N2C(=O)CSC2c2cccc([N+](=O)[O-])c2)cc1` (stereo not given), the composite z-score with Albumin (Bos taurus) is 0.954; in assay [2] it was 0.133; in assay [3], -0.14; in [4] it was 0.36; in [5], 1.63; in assay [6], 0.181. Besides, the composite z-score was found to be 0.829 with Sam68 (KHDRBS1); 0.428 in assay [7]; 0.789 in assay [8]; 0.798 in [9]; 0.636 in [10]; 0.65 in assay [11]. For the same compound, the composite z-score in assay [12] is 0.71; in assay [13] it was 0.0936; in [14], 0.176; in the assay on Lefty1, -0.157; in assay [16], 1.09. The composite Z-score in assay [1] is 0.625 (inactive). The z-score in assay [15] is 0.56; in assay [17], 0.8 (inactive).
For the compound `COC(=O)[C@@]1(Cc2ccccc2)[C@H]2c3cc(C(=O)N(C)C)n(CCc4c[nH]c5ccc(O)cc45)c3C[C@H]2CN1C(=O)c1ccccc1`, the composite z-score in the assay with Albumin (Bos taurus) was determined as 1.01; in [2] it was 0.238; in [3], 0.153; in [4], 0.858; in assay [5], 2.15; in [6], 1.29. Besides, the composite z-score was 0.878 in the assay on Sam68 (KHDRBS1); -0.676 in [7]; 0.0221 in [8]; 1.53 in [9]; 1.23 in assay [10]; 0.772 in assay [11]. For the same compound, the composite z-score in [12] was -0.0969; in assay [13], 1.35; in assay [14], -0.0235; in the assay with Lefty1, 0.171; in assay [16] it was 0.173. Besides, the composite Z-score in assay [1] is 0.492 (inactive). For the same compound, the figures for the z-score in assay [15] and in assay [17] were -0.409 and -2.82 (inactive), respectively.
As for `CCCC(=O)N(CCc1c[nH]c2ccccc12)[C@@H]1CC(C(=O)NCCO)=C[C@H](Oc2c(I)cc(CO)cc2OC)[C@H]1O`, the composite z-score with Albumin (Bos taurus) is 0.0754; in assay [2] it was -0.0962; in [3], -0.085; in assay [4], 0.723; in assay [5], 0.532; in assay [6] it was -0.107. The composite z-score in the assay on Sam68 (KHDRBS1) is 0.195; in assay [7], 0.144; in [8], 0.314; in assay [9] it was -0.156; in assay [10] it was -0.064; in assay [11], -0.185. For the same compound, the composite z-score in assay [12] is -1.04; in assay [13] it was 0.0919; in [14], 0.289; in the assay with Lefty1 it was 0.0596; in [16], 0.302. The composite Z-score in [1] is -0.471 (inactive). Further, the z-score in assay [15] was 1.13; in [17], -0.437 (inactive).
As to `C=CCOC(=O)[C@H]1[C@@H]2C(=O)O[C@@H](c3ccccc3)[C@@H](c3ccccc3)N2[C@@H](c2ccc(OCCOC(=O)[C@@H]3C[C@@H]4C(=O)N5CCC[C@H]5C(=O)N4[C@@H]3c3cccc(OCCO)c3)cc2)[C@]12C(=O)Nc1ccc(I)cc12`, the composite z-score in the assay with Albumin (Bos taurus) is -0.656; in assay [2] it was 1.12; in assay [3], 0.117; in assay [4] it was 0.269; in assay [5], 1.15; in assay [6] it was 0.322. Besides, the composite z-score with Sam68 (KHDRBS1) came out at 1.29; in [7] it was 1.18; in [8], 1.14; in assay [9], 1.55; in assay [10], 1.2; in assay [11] it was 0.402. The composite z-score was 0.726 in assay [12]; 1.45 in assay [13]; 1.4 in assay [14]; 1.38 in the assay with Lefty1; 0.458 in [16]. In addition, the composite Z-score in assay [1] was 0.686 (inactive). The z-score in [15] was -0.838; in assay [17], -1.12 (inactive).
Consider `CC(C)CNC(=O)[C@@]1(Cc2ccccc2I)c2ccccc2C(=O)N(Cc2ccccc2C(F)(F)F)[C@H]1c1ccc(CO)cc1`, for which the composite z-score in the assay with Albumin (Bos taurus) is 0.212; in assay [2], -0.234; in assay [3], 0.0344; in assay [4], 0.417; in assay [5], 0.959; in assay [6] it was 0.393. The composite z-score in the assay on Sam68 (KHDRBS1) is 0.432; in [7], -0.731; in assay [8], -0.0801; in assay [9], 0.657; in assay [10], 0.0788; in assay [11], -0.287. Further, the composite z-score in assay [12] is -0.105; in assay [13], -0.239; in assay [14], -0.217; with Lefty1, -0.639; in assay [16] it was 0.34. The composite Z-score in [1] is 0.117 (inactive). Also, the z-score in assay [15] is -0.171; in [17], 0.654 (inactive).
Consider `O=C1C2C=CC(C(O)C=Cc3ccc([N+](=O)[O-])cc3)N(n3cnnc3)C2C(=O)N1Cc1ccccc1` (stereo not given), for which the composite z-score was 0.235 in the assay with Albumin (Bos taurus); 0.177 in assay [2]; 0.02 in [3]; 0.66 in [4]; 1.38 in [5]; 1.04 in [6]. Also, the composite z-score is 1.19 in the assay with Sam68 (KHDRBS1); 0.682 in [7]; 0.876 in assay [8]; 1.88 in [9]; 1.06 in [10]; 0.376 in assay [11]. For the same compound, the composite z-score in assay [12] is 0.699; in assay [13], 1.16; in assay [14], -0.0745; in the assay on Lefty1, -0.0293; in assay [16] it was 0.941. Also, the composite Z-score in assay [1] is 0.263 (inactive). Further, the z-score in assay [15] was -0.772; in assay [17] it was 0.872 (inactive).
